Reference: paper PMC7862700, “An all-to-all approach to the identification of sequence-specific readers for epigenetic DNA modifications on cytosine”

Key:
Assay in all cases: DAPPL (digital affinity profiling via proximity ligation, sequencing); 10 mM Tris-HCl pH 7.5, 50 mM NaCl, 1 mM DTT, 4% glycerol, room temperature, 30 min; GST-TFs on glutathione beads, 16-mer random dsDNA library, 0.1% formaldehyde crosslink after washing; high values mean tight binding
FLI1 = molecular target: T1, FLI1 (Homo sapiens, UniProt Q01543 1-452); settings: protein: recombinant; tags: N-terminal GST; dsDNA, one strand shown
T1 sequence: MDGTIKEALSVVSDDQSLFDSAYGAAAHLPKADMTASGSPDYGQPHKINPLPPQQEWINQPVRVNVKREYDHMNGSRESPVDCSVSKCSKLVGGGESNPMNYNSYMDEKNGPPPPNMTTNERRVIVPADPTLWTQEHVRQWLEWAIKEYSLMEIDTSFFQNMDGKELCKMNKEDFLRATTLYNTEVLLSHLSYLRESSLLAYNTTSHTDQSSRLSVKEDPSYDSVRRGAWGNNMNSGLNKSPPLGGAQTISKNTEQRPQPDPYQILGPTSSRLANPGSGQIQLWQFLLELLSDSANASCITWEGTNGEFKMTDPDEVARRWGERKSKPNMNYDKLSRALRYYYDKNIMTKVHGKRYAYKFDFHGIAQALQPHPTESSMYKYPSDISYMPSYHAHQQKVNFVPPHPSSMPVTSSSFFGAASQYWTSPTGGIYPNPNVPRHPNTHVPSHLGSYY
Procedure, shortened: (§1)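 A tag-only sample was pooled with DNA-barcoded human transcription factors that had been expressed in yeast as GST fusions and captured on glutathione beads. The pools were incubated for 30 min at room temperature with 200 nmole of a random double-stranded 16-mer DNA library in Tris/NaCl/DTT/glycerol buffer, then washed, crosslinked with 0.1% formaldehyde, proximity-ligated (BsaI/T4 ligase, 1 h, 37 °C), PCR-amplified and sequenced on an Illumina NextSeq500. Binding signal is each hexamer's read frequency for a factor divided by its frequency for the tag-only sample.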

ELK1 = molecular target: T2, ELK1 (Homo sapiens, UniProt P19419 1-428); settings: protein: recombinant; tags: N-terminal GST; dsDNA, one strand shown
T2 sequence: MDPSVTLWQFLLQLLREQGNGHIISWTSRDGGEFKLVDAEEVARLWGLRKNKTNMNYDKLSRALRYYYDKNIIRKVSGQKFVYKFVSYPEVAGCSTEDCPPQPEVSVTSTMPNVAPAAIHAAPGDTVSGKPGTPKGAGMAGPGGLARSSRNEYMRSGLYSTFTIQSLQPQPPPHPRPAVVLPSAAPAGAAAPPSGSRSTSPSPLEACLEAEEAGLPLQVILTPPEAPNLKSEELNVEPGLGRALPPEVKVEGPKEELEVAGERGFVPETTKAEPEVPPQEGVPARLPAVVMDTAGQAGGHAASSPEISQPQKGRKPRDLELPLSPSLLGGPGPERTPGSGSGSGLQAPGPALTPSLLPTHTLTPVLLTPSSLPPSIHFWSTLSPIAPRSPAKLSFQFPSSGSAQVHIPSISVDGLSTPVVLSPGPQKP
Procedure, shortened: as §1

GABPA = molecular target: T3, GABPA (Homo sapiens, UniProt Q06546 1-454); settings: protein: recombinant; tags: N-terminal GST; dsDNA, one strand shown
T3 sequence: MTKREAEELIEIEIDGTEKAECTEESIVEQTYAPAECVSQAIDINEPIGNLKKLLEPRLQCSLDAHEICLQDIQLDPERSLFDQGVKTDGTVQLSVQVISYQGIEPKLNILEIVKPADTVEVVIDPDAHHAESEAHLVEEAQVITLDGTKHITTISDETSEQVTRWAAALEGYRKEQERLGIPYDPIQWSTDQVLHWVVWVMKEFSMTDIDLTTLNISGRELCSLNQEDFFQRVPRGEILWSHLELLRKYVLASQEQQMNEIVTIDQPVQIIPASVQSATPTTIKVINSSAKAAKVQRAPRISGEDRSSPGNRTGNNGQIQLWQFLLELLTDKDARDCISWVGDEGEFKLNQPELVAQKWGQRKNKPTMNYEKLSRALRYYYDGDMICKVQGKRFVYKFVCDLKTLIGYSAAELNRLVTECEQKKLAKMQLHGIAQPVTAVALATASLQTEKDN
Procedure, shortened: as §1

ERG = molecular target: T4, ERG (Homo sapiens, UniProt P11308 1-479); settings: protein: recombinant; tags: N-terminal GST; dsDNA, one strand shown
T4 sequence: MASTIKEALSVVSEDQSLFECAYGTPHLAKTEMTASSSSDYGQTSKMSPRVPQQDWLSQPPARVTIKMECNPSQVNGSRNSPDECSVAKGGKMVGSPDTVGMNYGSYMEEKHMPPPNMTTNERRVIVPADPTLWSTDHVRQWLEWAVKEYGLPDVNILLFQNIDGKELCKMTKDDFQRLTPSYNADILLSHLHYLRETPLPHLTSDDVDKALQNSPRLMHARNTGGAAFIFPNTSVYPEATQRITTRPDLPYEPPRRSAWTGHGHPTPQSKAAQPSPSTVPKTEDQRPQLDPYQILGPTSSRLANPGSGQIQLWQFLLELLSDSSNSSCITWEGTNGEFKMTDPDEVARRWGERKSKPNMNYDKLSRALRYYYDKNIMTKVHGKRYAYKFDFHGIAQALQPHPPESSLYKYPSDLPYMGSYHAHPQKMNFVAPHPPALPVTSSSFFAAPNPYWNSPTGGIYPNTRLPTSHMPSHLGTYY
Procedure, shortened: as §1

ELF1 = ELF1 (Homo sapiens, UniProt P32519 1-619); settings: protein: recombinant; tags: N-terminal GST; dsDNA, one strand shown
ELF1, sequence (P32519 whole entry): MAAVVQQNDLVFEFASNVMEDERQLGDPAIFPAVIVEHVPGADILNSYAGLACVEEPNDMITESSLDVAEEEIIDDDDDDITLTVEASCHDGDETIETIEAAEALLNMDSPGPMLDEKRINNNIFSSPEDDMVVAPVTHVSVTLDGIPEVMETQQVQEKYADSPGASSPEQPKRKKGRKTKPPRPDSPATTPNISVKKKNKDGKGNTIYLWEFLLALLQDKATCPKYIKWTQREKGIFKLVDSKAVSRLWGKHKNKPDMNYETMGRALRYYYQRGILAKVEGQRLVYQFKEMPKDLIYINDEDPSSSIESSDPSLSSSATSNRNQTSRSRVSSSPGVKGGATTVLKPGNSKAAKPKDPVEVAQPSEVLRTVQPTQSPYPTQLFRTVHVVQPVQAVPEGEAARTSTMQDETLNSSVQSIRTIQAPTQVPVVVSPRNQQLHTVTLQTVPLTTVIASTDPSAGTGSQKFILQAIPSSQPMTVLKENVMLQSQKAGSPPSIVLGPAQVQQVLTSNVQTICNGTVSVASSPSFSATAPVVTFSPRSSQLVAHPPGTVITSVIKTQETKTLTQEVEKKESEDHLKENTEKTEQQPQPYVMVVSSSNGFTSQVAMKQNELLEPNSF
Procedure, shortened: as §1

EHF = molecular target: T5, EHF (Homo sapiens, UniProt Q9NZC4 1-300); settings: protein: recombinant; tags: N-terminal GST; dsDNA, one strand shown
T5 sequence: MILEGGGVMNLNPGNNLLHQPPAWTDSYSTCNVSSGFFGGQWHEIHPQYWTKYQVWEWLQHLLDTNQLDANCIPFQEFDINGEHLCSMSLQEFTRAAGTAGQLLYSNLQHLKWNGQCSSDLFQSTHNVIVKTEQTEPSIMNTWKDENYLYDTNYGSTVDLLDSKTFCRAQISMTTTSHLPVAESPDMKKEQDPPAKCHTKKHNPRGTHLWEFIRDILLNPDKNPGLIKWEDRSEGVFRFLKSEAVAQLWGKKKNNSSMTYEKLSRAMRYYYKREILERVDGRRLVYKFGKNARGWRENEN
Procedure, shortened: as §1

SPI1 = SPI1 (Homo sapiens, UniProt P17947 1-270); settings: protein: recombinant; tags: N-terminal GST; dsDNA, one strand shown
Procedure, shortened: as §1

SPIB = SPIB (Homo sapiens, UniProt Q01892 1-262); settings: protein: recombinant; tags: N-terminal GST; dsDNA, one strand shown
SPIB, sequence (Q01892 whole entry): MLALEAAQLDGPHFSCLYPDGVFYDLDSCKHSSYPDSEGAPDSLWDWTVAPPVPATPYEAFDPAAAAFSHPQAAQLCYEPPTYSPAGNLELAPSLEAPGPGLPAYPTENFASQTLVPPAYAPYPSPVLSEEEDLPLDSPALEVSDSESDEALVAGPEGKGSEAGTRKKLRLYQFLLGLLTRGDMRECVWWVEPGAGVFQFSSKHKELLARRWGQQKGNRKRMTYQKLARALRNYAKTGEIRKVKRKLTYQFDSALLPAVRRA
Procedure, shortened: as §1

ELK3 = molecular target: T6, ELK3 (Homo sapiens, UniProt P41970 1-407); settings: protein: recombinant; tags: N-terminal GST; dsDNA, one strand shown
T6 sequence: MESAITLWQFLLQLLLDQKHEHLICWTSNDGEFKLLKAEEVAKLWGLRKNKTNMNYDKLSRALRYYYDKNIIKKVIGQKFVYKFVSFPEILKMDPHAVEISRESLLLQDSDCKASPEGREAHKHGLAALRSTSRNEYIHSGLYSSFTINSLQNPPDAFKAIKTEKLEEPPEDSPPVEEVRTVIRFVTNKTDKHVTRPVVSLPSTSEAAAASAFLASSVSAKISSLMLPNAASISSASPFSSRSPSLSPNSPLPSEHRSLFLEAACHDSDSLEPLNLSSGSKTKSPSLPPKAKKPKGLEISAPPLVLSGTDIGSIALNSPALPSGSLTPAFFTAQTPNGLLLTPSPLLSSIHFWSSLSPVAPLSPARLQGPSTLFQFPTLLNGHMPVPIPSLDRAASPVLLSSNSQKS
Procedure, shortened: as §1

FEV = molecular target: T7, FEV (Homo sapiens, UniProt Q99581 1-238); settings: protein: recombinant; tags: N-terminal GST; dsDNA, one strand shown
T7 sequence: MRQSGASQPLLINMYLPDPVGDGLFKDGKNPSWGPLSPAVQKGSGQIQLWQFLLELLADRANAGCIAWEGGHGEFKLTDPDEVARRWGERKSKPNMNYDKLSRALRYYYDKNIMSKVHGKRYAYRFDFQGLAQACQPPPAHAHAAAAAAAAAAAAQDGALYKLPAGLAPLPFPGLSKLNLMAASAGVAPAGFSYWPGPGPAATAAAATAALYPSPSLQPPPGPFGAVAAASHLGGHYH
Procedure, shortened: as §1

ETV5 = ETV5 (Homo sapiens, UniProt P41161 1-510); settings: protein: recombinant; tags: N-terminal GST; dsDNA, one strand shown
ETV5, sequence (P41161 whole entry): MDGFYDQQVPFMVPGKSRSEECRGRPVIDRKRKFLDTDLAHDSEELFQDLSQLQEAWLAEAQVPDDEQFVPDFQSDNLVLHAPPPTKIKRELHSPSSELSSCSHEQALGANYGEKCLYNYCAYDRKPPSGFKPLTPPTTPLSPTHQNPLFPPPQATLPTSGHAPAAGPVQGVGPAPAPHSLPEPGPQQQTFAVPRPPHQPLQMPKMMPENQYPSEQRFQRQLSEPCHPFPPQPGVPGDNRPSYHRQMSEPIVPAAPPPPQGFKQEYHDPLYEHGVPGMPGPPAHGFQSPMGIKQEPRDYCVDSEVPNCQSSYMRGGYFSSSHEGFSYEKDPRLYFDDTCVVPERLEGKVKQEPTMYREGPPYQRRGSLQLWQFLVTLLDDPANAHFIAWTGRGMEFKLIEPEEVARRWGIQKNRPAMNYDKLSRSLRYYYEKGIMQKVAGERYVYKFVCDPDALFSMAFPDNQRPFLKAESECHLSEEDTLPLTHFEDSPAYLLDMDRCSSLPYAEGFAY
Procedure, shortened: as §1

HSF1 = HSF1 (Homo sapiens, UniProt Q00613 1-529); settings: protein: recombinant; tags: N-terminal GST; chain copies: 3; dsDNA, one strand shown
HSF1, sequence (Q00613 whole entry): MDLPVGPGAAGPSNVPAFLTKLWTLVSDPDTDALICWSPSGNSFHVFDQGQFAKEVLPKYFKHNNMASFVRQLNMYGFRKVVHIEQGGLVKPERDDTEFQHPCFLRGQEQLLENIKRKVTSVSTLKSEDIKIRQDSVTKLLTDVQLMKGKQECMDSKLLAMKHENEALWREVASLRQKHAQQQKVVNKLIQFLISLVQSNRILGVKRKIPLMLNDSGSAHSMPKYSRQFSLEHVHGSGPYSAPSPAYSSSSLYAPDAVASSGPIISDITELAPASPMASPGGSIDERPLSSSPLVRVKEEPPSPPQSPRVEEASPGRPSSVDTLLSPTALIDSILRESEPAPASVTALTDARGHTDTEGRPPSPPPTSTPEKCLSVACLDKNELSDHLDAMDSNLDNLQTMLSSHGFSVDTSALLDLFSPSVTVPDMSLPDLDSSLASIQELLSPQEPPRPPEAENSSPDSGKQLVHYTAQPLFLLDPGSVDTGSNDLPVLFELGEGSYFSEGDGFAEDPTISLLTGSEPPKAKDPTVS
Procedure, shortened: as §1

SPIC = molecular target: T8, SPIC (Homo sapiens, UniProt Q8N5J4 1-248); settings: protein: recombinant; tags: N-terminal GST; dsDNA, one strand shown
T8 sequence: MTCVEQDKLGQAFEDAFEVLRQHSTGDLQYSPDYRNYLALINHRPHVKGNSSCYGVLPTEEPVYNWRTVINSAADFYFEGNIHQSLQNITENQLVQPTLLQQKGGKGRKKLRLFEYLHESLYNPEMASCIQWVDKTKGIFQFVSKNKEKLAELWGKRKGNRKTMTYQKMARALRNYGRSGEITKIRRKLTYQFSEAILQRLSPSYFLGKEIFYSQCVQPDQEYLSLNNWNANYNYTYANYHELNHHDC
Procedure, shortened: as §1

ELF4 = ELF4 (Homo sapiens, UniProt Q99607 1-663); settings: protein: recombinant; tags: N-terminal GST; dsDNA, one strand shown
ELF4, sequence (Q99607 whole entry): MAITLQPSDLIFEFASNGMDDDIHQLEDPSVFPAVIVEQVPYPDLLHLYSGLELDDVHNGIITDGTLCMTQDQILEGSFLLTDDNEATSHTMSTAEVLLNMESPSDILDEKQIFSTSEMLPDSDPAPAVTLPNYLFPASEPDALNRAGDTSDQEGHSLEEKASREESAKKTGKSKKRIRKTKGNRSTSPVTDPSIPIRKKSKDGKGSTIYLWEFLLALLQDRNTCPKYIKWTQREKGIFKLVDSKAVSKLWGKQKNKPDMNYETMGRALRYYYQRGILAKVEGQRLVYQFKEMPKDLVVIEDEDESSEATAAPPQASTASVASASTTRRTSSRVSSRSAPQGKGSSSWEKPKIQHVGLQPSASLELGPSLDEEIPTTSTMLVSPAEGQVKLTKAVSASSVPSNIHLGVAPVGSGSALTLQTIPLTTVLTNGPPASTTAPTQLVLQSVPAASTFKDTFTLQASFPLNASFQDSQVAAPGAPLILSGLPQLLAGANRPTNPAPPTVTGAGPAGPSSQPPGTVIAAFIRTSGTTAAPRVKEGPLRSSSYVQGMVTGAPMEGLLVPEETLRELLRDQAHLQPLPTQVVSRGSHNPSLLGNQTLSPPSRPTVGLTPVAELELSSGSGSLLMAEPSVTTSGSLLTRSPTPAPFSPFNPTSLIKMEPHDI
Procedure, shortened: as §1

ELK4 = molecular target: T9, ELK4 (Homo sapiens, UniProt P28324-2 1-405); settings: protein: recombinant; tags: N-terminal GST; dsDNA, one strand shown
T9 sequence: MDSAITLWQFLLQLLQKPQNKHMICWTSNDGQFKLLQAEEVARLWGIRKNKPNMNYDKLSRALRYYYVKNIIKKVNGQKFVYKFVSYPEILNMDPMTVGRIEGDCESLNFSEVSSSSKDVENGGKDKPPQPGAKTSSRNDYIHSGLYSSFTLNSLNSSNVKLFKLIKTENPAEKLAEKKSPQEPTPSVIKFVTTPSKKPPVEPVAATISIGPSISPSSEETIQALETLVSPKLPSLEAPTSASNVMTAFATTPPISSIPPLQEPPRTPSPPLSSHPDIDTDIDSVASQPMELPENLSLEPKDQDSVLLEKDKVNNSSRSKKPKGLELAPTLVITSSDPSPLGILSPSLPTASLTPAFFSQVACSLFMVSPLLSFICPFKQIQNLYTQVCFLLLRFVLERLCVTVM
Procedure, shortened: as §1

ETV2 = molecular target: T10, ETV2 (Homo sapiens, UniProt O00321 1-342); settings: protein: recombinant; tags: N-terminal GST; dsDNA, one strand shown
T10 sequence: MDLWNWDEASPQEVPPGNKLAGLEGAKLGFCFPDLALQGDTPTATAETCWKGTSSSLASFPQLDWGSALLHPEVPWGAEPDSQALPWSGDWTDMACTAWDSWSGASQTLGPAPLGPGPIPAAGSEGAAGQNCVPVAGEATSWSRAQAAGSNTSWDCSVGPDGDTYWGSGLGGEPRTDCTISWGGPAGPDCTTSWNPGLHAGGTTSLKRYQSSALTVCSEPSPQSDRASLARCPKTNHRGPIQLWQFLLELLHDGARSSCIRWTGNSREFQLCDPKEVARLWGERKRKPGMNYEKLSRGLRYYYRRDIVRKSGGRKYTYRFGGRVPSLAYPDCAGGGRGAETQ
Procedure, shortened: as §1

ELF3 = molecular target: T11, ELF3 (Homo sapiens, UniProt P78545 1-371); settings: protein: recombinant; tags: N-terminal GST; dsDNA, one strand shown
T11 sequence: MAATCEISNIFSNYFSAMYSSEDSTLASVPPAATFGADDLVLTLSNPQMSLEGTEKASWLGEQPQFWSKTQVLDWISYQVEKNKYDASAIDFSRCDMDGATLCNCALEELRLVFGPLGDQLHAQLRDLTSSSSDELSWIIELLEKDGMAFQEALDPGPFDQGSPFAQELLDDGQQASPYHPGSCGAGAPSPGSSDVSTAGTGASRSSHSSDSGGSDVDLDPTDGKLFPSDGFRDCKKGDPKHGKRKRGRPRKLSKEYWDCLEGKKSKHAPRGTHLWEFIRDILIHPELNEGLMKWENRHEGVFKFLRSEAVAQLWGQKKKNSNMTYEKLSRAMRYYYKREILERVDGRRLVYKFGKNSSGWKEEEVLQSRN
Procedure, shortened: as §1

CRX = CRX (Homo sapiens, UniProt O43186 1-299); settings: protein: recombinant; tags: N-terminal GST; dsDNA, one strand shown
CRX, sequence (O43186 whole entry): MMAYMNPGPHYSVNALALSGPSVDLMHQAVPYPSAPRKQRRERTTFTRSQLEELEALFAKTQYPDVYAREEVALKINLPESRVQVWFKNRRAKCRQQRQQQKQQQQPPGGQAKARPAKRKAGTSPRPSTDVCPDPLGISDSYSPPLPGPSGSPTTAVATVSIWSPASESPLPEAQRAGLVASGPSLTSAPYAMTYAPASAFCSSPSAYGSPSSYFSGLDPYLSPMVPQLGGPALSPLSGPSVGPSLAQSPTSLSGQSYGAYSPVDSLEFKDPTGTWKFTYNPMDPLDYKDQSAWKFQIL
Procedure, shortened: as §1

ETV1 = ETV1 (Homo sapiens, UniProt P50549 1-477); settings: protein: recombinant; tags: N-terminal GST; dsDNA, one strand shown
ETV1, sequence (P50549 whole entry): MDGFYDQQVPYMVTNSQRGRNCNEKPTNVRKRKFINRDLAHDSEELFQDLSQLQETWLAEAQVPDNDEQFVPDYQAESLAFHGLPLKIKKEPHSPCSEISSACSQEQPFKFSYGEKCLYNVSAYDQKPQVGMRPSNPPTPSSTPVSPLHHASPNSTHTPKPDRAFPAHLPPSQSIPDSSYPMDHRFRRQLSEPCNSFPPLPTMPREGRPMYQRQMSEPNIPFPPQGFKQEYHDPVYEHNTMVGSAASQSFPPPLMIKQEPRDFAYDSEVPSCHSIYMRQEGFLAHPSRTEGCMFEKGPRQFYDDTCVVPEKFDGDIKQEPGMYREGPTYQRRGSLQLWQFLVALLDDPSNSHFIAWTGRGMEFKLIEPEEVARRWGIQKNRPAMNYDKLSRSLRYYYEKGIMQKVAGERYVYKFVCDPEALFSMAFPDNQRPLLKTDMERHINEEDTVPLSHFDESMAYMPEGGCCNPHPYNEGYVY
Procedure, shortened: as §1

TTATCG
binding signal (FLI1): 1.17 fold enrichment (6-mer frequency, TF over GST control) | binding signal (ELK1): 1.28 fold enrichment (6-mer frequency, TF over GST control) | binding signal (GABPA): 1.3 fold enrichment (6-mer frequency, TF over GST control) | binding signal (ERG): 1.3 fold enrichment (6-mer frequency, TF over GST control) | binding signal (ELF1): 1.25 fold enrichment (6-mer frequency, TF over GST control) | binding signal (EHF): 1.25 fold enrichment (6-mer frequency, TF over GST control) | binding signal (SPI1): 1.15 fold enrichment (6-mer frequency, TF over GST control) | binding signal (SPIB): 1.13 fold enrichment (6-mer frequency, TF over GST control) | binding signal (ELK3): 1.17 fold enrichment (6-mer frequency, TF over GST control) | binding signal (FEV): 1.21 fold enrichment (6-mer frequency, TF over GST control) | binding signal (ETV5): 1.25 fold enrichment (6-mer frequency, TF over GST control) | binding signal (HSF1): 1.99 fold enrichment (6-mer frequency, TF over GST control) | binding signal (SPIC): 1.33 fold enrichment (6-mer frequency, TF over GST control) | binding signal (ELF4): 1.27 fold enrichment (6-mer frequency, TF over GST control) | binding signal (ELK4): 1.37 fold enrichment (6-mer frequency, TF over GST control) | binding signal (ETV2): 1.18 fold enrichment (6-mer frequency, TF over GST control) | binding signal (ELF3): 1.22 fold enrichment (6-mer frequency, TF over GST control) | binding signal (CRX): 2.79 fold enrichment (6-mer frequency, TF over GST control) | binding signal (ETV1): 1.2 fold enrichment (6-mer frequency, TF over GST control)
